Consider eight compounds from PubChem BioAssay (NCI).

This is part of a sample that, as a whole, favours compounds with a hit. Of some 83,000 tested, about 20% had one in any assay.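 Negative percent growth values reflect cell death: -40 means 40% of the cells present at the start died, and -100 means all died.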 Values without a mark were called inactive. Activity calls are given as the source filed them. Rule for the calls: active = growth percent below 10; inactive = the rest.

What all share (assay): NCI-60 one-dose screen, 48 h (100 = growth as untreated, 0 = no growth, -100 = all killed)
Details in all cases: 10 µM unless noted

For assay [1], the system named is NCI-H23 lung.
In assay [2] the test system is NCI-H226 lung.
In assay [3] the test system is NCI-H322M lung.
Assay [4] deals with HOP-62 NSCLC.
Assay [5] relates to NCI-H460 lung.
Assay [6] has as its system HOP-92 NSCLC.
The test system of assay [7] is NCI-H522 lung.
The subject of assay [8] is A549/ATCC NSCLC.
In assay [9] the test system is 786-0 renal.
The subject of assay [10] is COLO 205 colon.
Assay [11] concerns DU-145 prostate.
Assay [12] concerns K-562 leukemia.
In assay [13] the test system is MALME-3M melanoma.
Assay [14] has as its system MDA-MB-231 breast.
Assay [15] concerns SF-268 CNS.
The subject of assay [16] is SF-295 CNS.
In assay [17] the test system is SF-539 CNS.
For assay [18], the system named is UACC-257 melanoma.
The subject of assay [19] is M14 melanoma.

As to `Cn1c(COC(=O)NCCN2CCOCC2)nc2c(N3CCOCC3)nc(-c3ccccc3)nc21`, the growth in assay [1] is -48.2% (active); in assay [2], -65% (active); in assay [3], 69%; in [4], 23.2%; in assay [5] it was 1.27% (active); in [6], -62.8% (active). Also, the growth in assay [7] is -44.6% (active); in [8], 30.7%; in assay [9], -83.9% (active); in [10], -45.7% (active); in assay [11], -81.6% (active); in assay [12], 0.451% (active). Further, the growth is -91.9% (active) in assay [13]; -88.9% (active) in [14]; -36.8% (active) in assay [15]; 57% in assay [16]; -98.7% (active) in assay [17]; -46.6% (active) in [18]. Further, in [19], the growth was -75.9% (active).
For `CN1CCN(c2cc(F)c(NC3=C(Cl)C(=O)c4ncccc4C3=O)c(F)c2)CC1`, the growth in assay [1] is -61.2% (active); in assay [2], 85.3%; in [3], 102%; in [4], 83.3%; in assay [5] it was 9.91% (active); in [6], -79.9% (active). For the same compound, the growth in assay [7] was -59.7% (active); in assay [8], 74.6%; in assay [9], -72% (active); in assay [10] it was 34%; in assay [11], -67.6% (active); in assay [12], -0.834% (active). Also, the growth in assay [13] is -96.1% (active); in [14], -32% (active); in [15], 48.7%; in [16], 78.8%; in assay [17], -25.1% (active); in assay [18] it was -62.2% (active). In addition, in [19], the growth is -40.5% (active).
For `NC(=O)C1(N2CCCCC2)CCN(CCCC(=O)c2ccc(F)cc2)CC1`, the growth in assay [1] is 31.6%; in [2], 43.7%; in [3], 52.5%; in [4] it was 38.3%; in assay [5], 11.9%; in assay [6], 92.5%. Besides, the growth is -30.2% (active) in [7]; 79.3% in assay [8]; 49.8% in [9]; 13.9% in assay [10]; 5.34% (active) in assay [11]; 10.8% in assay [12]. Also, the growth was 57.1% in assay [13]; 29.7% in [14]; 38.4% in [15]; 4.82% (active) in [16]; -3.17% (active) in assay [17]; 47.1% in assay [18]. Also, the growth in [19] was 44.8%.
As for `COc1ccc(NC(=O)c2sc3nc(C)c(C(=O)c4ccc(OC)cc4)cc3c2N)cc1`, the growth in [1] is 73.9%; in assay [2], 87.9%; in [3], 40.3%; in assay [4], 43%; in [5], 9.29% (active); in assay [6], 67.3%. In addition, the growth in assay [7] is 40.7%; in [8] it was 24.6%; in assay [9], 59.9%; in assay [10], 42.9%; in assay [11], 65.4%; in [12] it was 23.3%. Moreover, the growth in assay [13] is 37.9%; in [14], 60.2%; in assay [15] it was 61.8%; in [16] it was 44.3%; in [17], 51%; in assay [18], 55.8%.
On to `CC1(C)CN(Cc2ccccc2)CCN1Cc1ccccc1`, for which the growth in [1] is 104%; in [2], 95%; in assay [3] it was 103%; in assay [4] it was 108%; in assay [5], 106%; in assay [6], 96.3%. In addition, the growth was 91.8% in assay [7]; 89.5% in assay [8]; 99.6% in assay [9]; 112% in assay [10]; 114% in assay [11]; 98.8% in assay [12]. Besides, the growth is 116% in [13]; 101% in assay [14]; 105% in assay [15]; 101% in [16]; 107% in assay [17]; 89.1% in assay [18].
Turning to `O=c1nc2n(nc1/C=C/c1ccco1)CC(c1ccc(Cl)cc1)=NN2`, the growth was 93% in assay [1]; 100% in [2]; 84.2% in assay [3]; 82.9% in assay [4]; 108% in [5]; 87.6% in [6]. Moreover, the growth in [7] is 79.4%; in assay [8], 104%; in assay [9], 95.7%; in assay [10], 110%; in [11], 115%; in assay [12], 53.6%. In addition, the growth in assay [13] was 92%; in [14] it was 117%; in [15], 109%; in [16] it was 97.9%; in assay [17], 104%; in [18] it was 104%. Also, the growth in assay [19] is 104%.
For the compound `NS(=O)(=O)c1cccc(NC(=O)C(=O)C2C(=O)Nc3ccccc32)c1` (stereo not given), the growth was 95.3% in assay [1]; 95.9% in assay [2]; 121% in assay [3]; 90.2% in assay [4]; 106% in assay [5]; 74.6% in [6]. The growth is 102% in assay [7]; 103% in [8]; 114% in [9]; 123% in assay [10]; 107% in [11]; 109% in [12]. The growth in [13] is 102%; in assay [14] it was 95.7%; in [15], 105%; in assay [16], 94.2%; in [17], 101%; in assay [18] it was 100%. Besides, the growth in assay [19] is 99.1%.
For `c1ccc(-c2nnc(Nc3ccc4c(c3)OCCO4)o2)c(NCc2ccncc2)c1`, the growth in assay [1] is 2.75% (active); in assay [2], -9.34% (active); in [3], 40.4%; in [4], 25.3%; in assay [5], 4.52% (active); in [6], 77.7%. Also, the growth in assay [7] is -34.5% (active); in [8] it was 22.6%; in assay [9] it was 17.1%; in [10], -68.8% (active); in assay [11], -22% (active); in assay [12], 12.1%. In addition, the growth in assay [13] was 53.6%; in assay [14] it was 15.4%; in assay [15] it was 14.3%; in [16], 3.68% (active); in assay [17], -2.94% (active); in assay [18] it was 68.3%. Besides, the growth in assay [19] is -17.8% (active).
